Our source for the cell count reduction values is PubChem BioAssay AID845 (Columbia University Molecular Screening Center, 2007).

Structures are written as SMILES. Out of some 94,000 compounds screened, about 390 (0.41%) were called active.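 The calls were made as follows: active = cell count reduction more than 3 SD above the screen-wide mean (cut at about 70% in these data); inactive = the rest.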 For the sample, actives were picked, then their nearest neighbours and some compounds at random.

This assay is described as follows: HUVEC cell count loss after compound exposure – imaging, Hoechst nuclear count, IL-1B stimulus, cytotoxicity control for IL-1B NFkB translocation project, primary screen (AID 845).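 Also: normalized per plate to untreated control cells as the no-loss baseline.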 The following applies: IL-1B stimulated, at 2 µM, stronger effect = higher value.
In the case of `CCOC(=O)c1c(NC(=O)CSc2nnc(C)c(=O)[nH]2)sc2c1CCC2`, the cell count reduction was -24.4% (inactive).
The same measure for `Cc1oc2nc(SCC(=O)Nc3ccc(S(N)(=O)=O)cc3)nc(NC(=O)c3ccccc3)c2c1C`: 13.5% (inactive); for `COC(=O)CNC(=O)c1ccccc1[N+](=O)[O-]`: 22.7% (inactive); for `Cc1ccc(-c2csc(SCC(=O)Nc3cc(C)on3)n2)cc1`: 8.8% (inactive).
The value for `CC(=O)c1cnn(-c2cc(Oc3ccc(F)cc3)ncn2)c1C` was -1.7% (inactive); that for `NC(=O)CSc1oc(-c2cccs2)nc1S(=O)(=O)c1ccccc1` was 72.9% (active).
`O=C(NCCN1CCN(Cc2ccccc2)CC1)c1cc2c(=O)[nH]c3ccccc3c2s1`: the cell count reduction is 26.5% (inactive).
The value for `O=C(Nc1ccccc1Cl)O/N=C(/c1ccccc1)c1ccccn1` was -21.6% (inactive); that for `CC(Oc1ccc(Cl)cc1)c1ccnn1S(C)(=O)=O` (stereo not given) was 7.5% (inactive).
On to `COC(=O)C(C)C1Sc2ccccc2NC1=O` (stereo not given), for which the cell count reduction is 90.9% (active).
`Cc1cccc(CCNS(=O)(=O)c2ccc(S(=O)(=O)NC3CCCC3)cc2)c1`: the cell count reduction was -6.4% (inactive).
The value for `O=c1[nH]c(SCc2ccccc2)nnc1-c1ccccc1` was -19.8% (inactive); that for `CCN(CC)C(=O)CSc1nnc(CNc2ccc(F)cc2)n1Cc1ccco1` was -17.8% (inactive); that for `O=C(CNS(=O)(=O)c1ccc(Br)s1)N1CCN(C(=O)c2ccco2)CC1` was 15.9% (inactive).
The same measure for `Cc1ccc(NC(=S)N/N=C2/CCCc3c(C)cc(C)cc32)cc1`: -6.1% (inactive); for `Cc1ccc(OCCCC(=O)Nc2ccc(N3CCOCC3)cc2)cc1`: 10.3% (inactive); for `O=C(NCC(=O)N(Cc1cccs1)C(C(=O)NC1CCCCC1)c1ccco1)c1cccs1` (stereo not given): 24.1% (inactive).
For `CC(C)CNS(=O)(=O)c1ccc(OCC(=O)Nc2ccc3c(c2)OCO3)c(Cl)c1`, the cell count reduction is -38.8% (inactive).
Regarding `CN1CCN(S(=O)(=O)c2ccc(N3CCN(S(=O)(=O)c4cccs4)CC3)nc2)CC1`, the cell count reduction is -0.9% (inactive).
Take `Cc1cc(-c2ccccc2)n2nc(C)c(-c3ccccc3)c2n1`: the cell count reduction was -18.8% (inactive).
Turning to `COc1cc(/C=N/O)cc(Br)c1OCc1cccc(Cl)c1`, the cell count reduction was -29.3% (inactive).
The value for `COc1ccc(OC)c(C(=O)CSc2nnc(-c3cccs3)o2)c1` was -23.7% (inactive); that for `CCN(CC)S(=O)(=O)c1ccc(N2CCOCC2)c(C(=O)O)c1` was 5.3% (inactive); that for `CSCCC(NC(=O)COc1ccccc1)C(=O)OCC(=O)c1cc2ccccc2o1` (stereo not given) was -13.3% (inactive).
Regarding `Clc1ccc(CSc2nnc(/C=C/c3ccccc3)o2)c(Cl)c1`, the cell count reduction is -46.7% (inactive).
